Test [1] in a line: A CellTox Green Cytotoxicity Assay to monitor cytotoxicity in HEK293 cells - 32 hour (AID 1224881). Further: nearly all actives have a fitted effect of over 40% in size. Further: potency means the concentration at half of the fitted maximal effect. The method, boiled down:
(§1)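 HEK293 cells, 600/well, were preincubated 5 hours and then exposed to compounds at 37 C for up to 40 hours. A cell-impermeant cyanine dye staining dead-cell DNA was read by fluorescence at 0, 8, 16, 24, 32 and 40 h time points.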

Test [2] can be described thus: A CellTox Green Cytotoxicity Assay to monitor cytotoxicity in HepG2 cells - 0 hour (AID 1224882). Further: nearly all actives have a fitted effect of over 35% in size. The method, boiled down:
(§2)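 HepG2 cells, 600/well, preincubated 5 h with CellTox Green dye, then exposed to Tox21 compounds in DMSO at 37 C for up to 40 h. Dead-cell DNA fluorescence read at the indicated time point.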

Test [3] is described as follows: A CellTox Green Cytotoxicity Assay to monitor cytotoxicity in HEK293 cells - 8 hour (AID 1224884). Further: nearly all actives have a fitted effect of over 35% in size. The method, boiled down: as §1
Test [4] is described as follows: qHTS RealTime-Glo MT Cell Viability Assay in HepG2 cells - 16 hour (AID 1224885). Further: nearly all actives have a fitted effect of over 50% in size. In a few lines: (§3)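 Real-time, nonlytic viability: 600 HepG2 cells/well mixed with NanoLuc enzyme plus prosubstrate; 5 h settle, compound (DMSO) added by pintool; luminescence monitored over 40 h at 37 C.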
In general terms: Quantitative high-throughput screening tests each substance at several concentrations.

Test [5] can be described thus: qHTS RealTime-Glo MT Cell Viability Assay in HEK293 cells - 24 hour (AID 1224886). Further: top concentration of the series differs between compounds; nearly all actives have a fitted effect of over 50% in size. In a few lines: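 Cells + reagent dispensed (600 cells/well, HEK293) → 5 h at 37 C/5% CO2 → 23 nL compound in DMSO pinned → 40 h at 37 C → luminescence read at 0, 8, 16, 24, 32, 40 h.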
Test [6] in a line: qHTS RealTime-Glo MT Cell Viability Assay in HEK293 cells - 8 hour (AID 1224887). Further: top concentration of the series differs between compounds; nearly all actives have a fitted effect of over 50% in size. In a few lines: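 600 cells/well were plated with the nonlytic NanoLuc/prosubstrate reagent, pre-incubated 5 h, then given 23 nL of compound in DMSO. Incubation at 37 C for 40 h, with luminescence from viable-cell-reduced substrate read repeatedly from 0 h.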
The nature of test [7]: A CellTox Green Cytotoxicity Assay to monitor cytotoxicity in HEK293 cells - 16 hour (AID 1224888). Further: nearly all actives have a fitted effect of over 35% in size. In a few lines: as §1
Test [8] in a line: qHTS RealTime-Glo MT Cell Viability Assay in HepG2 cells - 0 hour (AID 1224889). Further: nearly all actives have a fitted effect of over 50% in size. The method, boiled down: as §3
Test [9] in a line: A CellTox Green Cytotoxicity Assay to monitor cytotoxicity in HepG2 cells - 8 hour (AID 1224890). Further: nearly all actives have a fitted effect of over 45% in size. In a few lines: as §2
A short description of test [10]: qHTS assay to identify small molecule antagonists of the estrogen receptor alpha (ER-alpha) signaling pathway using the BG1 cell line in the presence of 0.1 nM 17-beta-estradiol - cell viability counter screen (AID 1259241). Further: nearly all actives have a fitted effect of over 40% in size. In a few lines:
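Following 5 days in phenol red-free medium with charcoal-stripped serum, VM7Luc4E2 cells received test compounds alongside 0.1 nM 17beta-estradiol (final) at 37C for 22 hr. Live cells were then quantified via protease-substrate fluorescence.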

Test [11] is described as follows: qHTS assay to identify small molecule antagonists of the androgen receptor (AR) signaling pathway using the MDA cell line in the presence of 0.5 nM R1881 - cell viability counter screen (AID 1259242). Further: nearly all actives have a fitted effect of over 45% in size. In a few lines: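 MDA-kb2 cells (MMTV-luciferase, AR/GR responsive) were treated with compounds plus 0.5 nM R1881 (final) for 16 hr at 37C, 0% CO2. Viability was then read in the same wells as live-cell protease fluorescence (CellTiter-Fluor, 30 min).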

Test [12] is described as follows: qHTS assay to identify small molecule phospholipidosis (PLD) inducers (AID 1259344; active means well fitted curve in the direction sought with a large enough effect; an effect the other way counts as inactive or inconclusive). The method, boiled down:
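Fluorescent phospholipid staining (LipidTOX Red) measured by automated microscopy in fixed HepG2 cells after 24 h treatment; nuclei counterstained with Hoechst 33342; amiodarone as reference inducer.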

A short description of test [13]: qHTS assay to identify small molecule HDAC inhibitors (AID 1259364). Further: nearly all actives have a fitted effect of over 45% in size. Further: potency means the concentration at half of the fitted maximal effect. The method, boiled down: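 Wild-type HCT-116 cells, plated overnight at 37 C, exposed to compounds 2 hr at 37 C; luminogenic HDAC-Glo substrate then added 30 min at room temperature. Luminescence reports relative endogenous class I/II HDAC activity.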
Test [14] can be described thus: qHTS assay to identify small molecule HDAC inhibitors - cell viability counter screen (AID 1259365). In a few lines:
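HCT-116 wild-type, overnight attachment; 2hr drug exposure, 37C; CellTiter-Glo luminescent ATP readout after 30min RT.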

A short description of test [15]: qHTS assay to identify small molecule agonists of the sonic hedgehog signaling (Shh) pathway - cell viability counter screen (AID 1259366). Further: nearly all actives have a fitted effect of over 50% in size. In a few lines: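 Compounds in DMSO were pin-transferred onto 3T3 Gli1-Luc cells that had settled 4hr; plates then stood 24hr at 37C and 5% CO2. One hour before the end, CellTiter-Fluor was added and fluorescence recorded.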

Test [16] in a line: qHTS assay to identify small molecule antagonists of the sonic hedgehog signaling (Shh) pathway - cell viability counter screen (AID 1259367). Further: nearly all actives have a fitted effect of over 55% in size. In a few lines: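 Using CellTiter-Fluor, viability of Gli1-Luc reporter 3T3 cells is read by fluorescence in the wells used for the Shh luciferase assay. Treatment lasts 23 hr with conditioned medium, then reagent 1 hr at 37C.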
Test [17] is described as follows: A CellTox Green Cytotoxicity Assay to monitor cytotoxicity in HepG2 cells - 32 hour (AID 1224883). Further: nearly all actives have a fitted effect of over 50% in size. The method, boiled down: as §2
The target in test [18] is Estrogen receptor (Homo sapiens) (UniProt P03372). Description: qHTS assay to identify small molecule antagonists of the estrogen receptor alpha (ER-alpha) signaling pathway using the BG1 cell line in the presence of 0.1 nM 17-beta-estradiol (AID 1259244). Further: nearly all actives have a fitted effect of over 50% in size. The method, boiled down: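 VM7Luc4E2 cells (endogenous full-length ER-alpha, 4×ERE-luciferase), kept 5 days in phenol red-free, charcoal-stripped FBS medium; 4,000 cells/well. Compounds added with 0.1 nM (final) 17beta-estradiol, 22 hr at 37C; luminescence read with ONE-Glo after 30 min.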
Chain of Estrogen receptor (Homo sapiens) (P03372 whole entry, looked up): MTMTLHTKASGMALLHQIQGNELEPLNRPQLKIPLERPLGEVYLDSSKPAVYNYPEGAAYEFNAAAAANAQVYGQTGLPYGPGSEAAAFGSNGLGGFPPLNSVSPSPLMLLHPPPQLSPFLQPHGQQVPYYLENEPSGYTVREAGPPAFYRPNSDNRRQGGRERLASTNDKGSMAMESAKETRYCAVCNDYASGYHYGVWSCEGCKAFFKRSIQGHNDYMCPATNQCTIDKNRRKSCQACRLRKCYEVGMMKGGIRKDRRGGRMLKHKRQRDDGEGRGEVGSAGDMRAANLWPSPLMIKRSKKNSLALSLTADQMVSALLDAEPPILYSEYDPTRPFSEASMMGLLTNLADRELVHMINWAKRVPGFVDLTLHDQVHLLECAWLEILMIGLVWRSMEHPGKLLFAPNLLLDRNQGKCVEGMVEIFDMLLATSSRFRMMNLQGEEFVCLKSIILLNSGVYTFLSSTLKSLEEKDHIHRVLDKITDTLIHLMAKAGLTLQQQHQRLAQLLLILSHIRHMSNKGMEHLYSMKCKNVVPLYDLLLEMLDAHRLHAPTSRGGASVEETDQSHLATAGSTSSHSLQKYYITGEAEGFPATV

In test [19] the target is Androgen receptor (Homo sapiens) (UniProt P10275). In words: qHTS assay to identify small molecule antagonists of the androgen receptor (AR) signaling pathway using the MDA cell line in the presence of 0.5 nM R1881 (AID 1259243). Further: nearly all actives have a fitted effect of over 50% in size. The method, boiled down:
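MDA-kb2 cells (MMTV-luciferase, responsive to AR and GR) at 3,000/well, rested 5 h at 37C, 0% CO2, then given compounds plus 0.5 nM R1881 (final) for 16 hr. Luciferase read with ONE-Glo after 30 min at room temperature.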

From PubChem BioAssay (Tox21) come the findings set out here.

The structures appear in SMILES notation. Unmarked numbers belong to inactive results. Inconclusive results are not listed. The source made the active and inactive calls. Unless noted, the call rests on the fitted dose curve; in most records, active means well fitted curve in the direction sought with a large enough effect in the repeat runs; inconclusive means weak or mixed curves; inactive means no such curve, though single readings can be large; an effect the other way counts as inactive or inconclusive.

Chain of Androgen receptor (Homo sapiens) (P10275 whole entry, looked up): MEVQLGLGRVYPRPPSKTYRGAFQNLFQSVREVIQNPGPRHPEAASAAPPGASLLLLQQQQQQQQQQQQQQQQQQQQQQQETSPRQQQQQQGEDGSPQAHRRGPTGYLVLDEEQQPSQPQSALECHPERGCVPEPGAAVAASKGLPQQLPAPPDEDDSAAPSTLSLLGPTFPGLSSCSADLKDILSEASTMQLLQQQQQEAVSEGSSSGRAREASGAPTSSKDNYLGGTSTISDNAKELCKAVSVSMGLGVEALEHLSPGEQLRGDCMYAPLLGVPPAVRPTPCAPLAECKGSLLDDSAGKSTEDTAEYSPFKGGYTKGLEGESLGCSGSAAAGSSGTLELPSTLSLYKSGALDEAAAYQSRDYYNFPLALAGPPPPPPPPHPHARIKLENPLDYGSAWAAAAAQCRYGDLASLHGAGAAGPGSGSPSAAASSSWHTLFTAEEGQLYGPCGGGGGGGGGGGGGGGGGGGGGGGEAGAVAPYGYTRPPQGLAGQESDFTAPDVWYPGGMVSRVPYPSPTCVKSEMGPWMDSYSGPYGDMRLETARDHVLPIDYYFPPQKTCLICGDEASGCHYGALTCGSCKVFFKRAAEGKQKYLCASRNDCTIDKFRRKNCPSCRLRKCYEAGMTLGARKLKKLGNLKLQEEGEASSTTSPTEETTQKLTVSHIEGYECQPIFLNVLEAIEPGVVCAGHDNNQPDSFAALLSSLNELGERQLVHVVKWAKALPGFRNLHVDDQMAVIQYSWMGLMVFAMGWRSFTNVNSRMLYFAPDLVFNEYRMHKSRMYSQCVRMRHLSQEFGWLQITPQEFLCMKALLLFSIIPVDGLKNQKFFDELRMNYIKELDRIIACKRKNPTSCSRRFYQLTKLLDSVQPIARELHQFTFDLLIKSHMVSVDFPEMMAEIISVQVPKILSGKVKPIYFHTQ

Regarding `CC(C)C[C@H](NC(=O)CNC(=O)[C@H](Cc1ccc(O)cc1)NC(=O)[C@H](CO)NC(=O)[C@H](Cc1c[nH]c2ccccc12)NC(=O)[C@H](Cc1cnc[nH]1)NC(=O)[C@@H]1CCC(=O)N1)C(=O)N[C@@H](CCCN=C(N)N)C(=O)N1CCC[C@H]1C(=O)NCC(N)=O` (stereo in doubt), the Potency entry in [1], in [3], in [5], in [6], in test [8] and in test [10] was “inactive” throughout. The Potency entry in [13], in test [15] and in [16] was “inactive” in each case. The call in test [2], in test [4], in [7], in test [9], in [11] and in test [12] was inactive. Besides, the result in test [14] was inactive.
As to `Nc1ncnc(Nc2ccccc2)n1`, the Potency entry in test [1], in test [17], in [3], in test [5], in test [6] and in test [8] was “inactive” each time. Also, the Potency result in test [10], in [18] and in [15] was “inactive” each time. Further, the molecule was classed as inactive in test [2], in test [4], in [7], in test [9], in [11] and in test [12]. In test [14], the outcome was inactive. Also, the Potency in test [13] was 10.6 µM (active).
On to `CC(C)(C)c1cc(CCC(=O)NN)cc(C(C)(C)C)c1O`, for which the Potency result in [1], in [3], in [5], in [6], in [8] and in test [10] was “inactive” throughout. Besides, the Potency result in test [13], in [15] and in [16] was “inactive” each time. The outcome in test [2], in [4], in [7], in [9], in [11] and in test [14] was inactive.
In the case of `CCN1CCc2nc(N)oc2CC1`, the Potency entry in [1], in [17], in test [3], in test [5], in test [6] and in [8] was “inactive” throughout. Also, the Potency result in test [10], in test [18], in test [13], in [15] and in test [16] was “inactive” throughout. The result in [2], in [4], in [7], in test [9], in test [12] and in test [14] was inactive.
Regarding `C[C@@H](Oc1ccc(CNC(=O)c2cccnc2Oc2ccc3c(c2)OCO3)c(F)c1)C(=O)O`, the Potency result in [1], in test [17], in [3], in [5], in test [6] and in test [8] was “inactive” in each case. For the same molecule, the Potency result in [10], in test [18], in test [13], in test [15] and in test [16] was “inactive” throughout. Moreover, the molecule was classed as inactive in test [2], in [4], in test [7], in [9], in test [11] and in test [14].
Regarding `C=C(C)C1CCC(C)(O)CC1` (stereo unspecified), the Potency entry in test [1], in test [17], in test [3], in test [5], in test [6] and in test [8] was “inactive” each time. The Potency result in test [10], in [19], in [18], in test [13] and in [15] was “inactive” each time. Further, the result in test [4], in [7], in test [9], in test [11] and in [14] was inactive.
As to `Cc1cccc2nccnc12`, in test [1], the Potency is 24.5 µM (active). Moreover, the result in test [2], in [4], in [9], in test [11] and in test [14] was inactive. Further, the Potency result in [17], in [3], in test [5], in [6], in test [8] and in [10] was “inactive” each time. Also, the Potency result in test [18], in [13], in [15] and in [16] was “inactive” in each case.
For the molecule `CCO[Si](CCCS)(OCC)OCC`, the Potency entry in [1], in [17], in test [8], in test [10], in [13] and in test [15] was “inactive” throughout. Further, in [16], the Potency result was “inactive”. Further, the outcome in test [2], in test [4], in test [9], in [11] and in test [14] was inactive.
Turning to `CCCCCCCCCCCCCC`, the Potency entry in test [1], in test [3], in test [5], in test [6], in test [8] and in [10] was “inactive” each time. The Potency result in test [13], in test [15] and in test [16] was “inactive” throughout. Further, the result in [2], in test [4], in test [7], in test [9] and in test [14] was inactive.
Regarding `O=C(/N=N/C(=O)OCc1ccccc1)OCc1ccccc1`, the Potency entry in [1], in test [17], in test [5], in test [6], in [8] and in [10] was “inactive” throughout. Moreover, the Potency entry in test [18], in [13], in [15] and in [16] was “inactive” in each case. Moreover, the molecule was called inactive in [4], in test [7], in test [9] and in test [14].
For `N#Cc1ccc(C(=O)O)cc1`, the Potency result in [1], in test [17], in test [3], in test [5], in test [6] and in [8] was “inactive” each time. Besides, the Potency entry in [10], in test [19], in test [13], in [15] and in test [16] was “inactive” throughout. Besides, the molecule was classed as inactive in test [2], in test [4], in test [7], in [9], in test [11] and in [14].
